# Screening data as filed in PubChem BioAssay.
# This is a sample that favours compounds with a hit; in the whole collection about 4.1% have one here.
# Beta apoptosis – beta cell apoptosis inhibition; INS-1E cytokine-induced death, ATP luminescence, 48 h; percent of positive-control rescue, neutral wells zero; protection from apoptosis, % (no concentration beside the values); hit rate 0.8% among 300,000; AID 435005;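 active = Every replicate reaches about 75%, or at least half do and their mean reaches it too, limit read from the data; inconclusive = At least half of replicates reach the limit but their mean does not; inactive = Under half of replicates reach the limit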;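 note: 0% = cytokine-treated negative control wells and 100% = positive control rescue; higher means more ATP so stronger rescue from cytokine killing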
# Mdm2-MdmX inh – disrupts the human Mdm2-MdmX interaction; O15151+Q00987; SaOS-2 split-luciferase Mdm2/MdmX complementation, luminescence; inhibition, % at 8 µM; hit rate 3% among 330,000; AID 485346;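 active = inhibition of at least 50% at 8 µM in the primary screen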
# Bfl-1 A1 inh – inhibitors of the anti-apoptotic protein A1, read as caspase activation; MEF A1-2A-BIM cells, Caspase-Glo 3/7 luminescence, 3 h; percent of clofoctol response, vehicle zero; caspase activation, % (test concentration not listed); hit rate 0.066% among 330,000;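 active = over half of replicate activation scores above 10%, or exactly half above 10 with the replicate mean above 10; inconclusive = replicate mean below 10 yet half the replicates above 10; inactive = over half of replicates below 10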
# CSC inhib – cancer stem cell inhibition; cancer stem cell-like cells viability, luminescence; inhibition, % at 7.5 µM; hit rate 1.1% among 300,000; AID 2717; in the data active = inhibition above about 75%; inconclusive = no clear call, values can overlap the other calls; tested in HMLE shEcad cells
# aSyn 5UTR inh – MLPCN primary screen, SNCA 5' untranslated region | alpha-synuclein 5'UTR reporter, inhibitor activity | inhibition, % (tested at 7.5 µM) | hit rate 0.82% among 300,000 | AID 1813; in the data active = inhibition above about 60%; inconclusive = no clear call, values can overlap the other calls;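 note: H4 neuroglioblastoma cells stably carrying SNCA 5'UTR luciferase fusion; 0% = DMSO wells and 100% = positive control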
# Mdm2 MdmX conf – human Mdm2/MdmX binding inhibition, confirmed | AID 489028 | hit rate 55% among 10,000 | shares compounds with Mdm2-MdmX inh | inhibition, % at 8 µM | luminescent assay; in the data active = inhibition above about 40%
# FLuc counter – counter-screen for Mdm2/MdmX inhibitors: full-length luciferase; shares compounds with Mdm2-MdmX inh; SaOS-2 full-length luciferase counterscreen, luminescence; inhibition, % at 8 µM; hit rate 77% among 6,200; AID 504607;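 active = mean inhibition at 8 µM reaching about 37%, which flags the compound as non-specific, limit read from the data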;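 note: p53-null SaOS-2 cells with luciferase driven by a doxycycline-inducible promoter; compound on cells about two nights before reading with doxycycline added after day one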
# An asterisk follows results filed as active; ? = inconclusive; . = no result given.
SMILES,Beta apoptosis,Mdm2-MdmX inh,Bfl-1 A1 inh,CSC inhib,aSyn 5UTR inh,Mdm2 MdmX conf,FLuc counter
CCOc1ccc(C(=O)CCC(=O)NCC(=O)Nc2c(C)cccc2C)cc1,-2,9,1,.,.,.,.
Fc1ccc(-n2cc(-c3ccccc3)c3c(N4CCOCC4)ncnc32)cc1,-6,63*,0,54,2,59*,67*
CCn1c(SCC(=O)Nc2ccc(NC(C)=O)cc2)nc2c([nH]c3ccccc32)c1=O,3,52*,-1,-12,0,44*,44*
COc1ccc(CNC(=O)C[C@H]2C[C@H](C(=O)N3CCCCC3)[C@@]3(CCc4ccccc4)c4[nH]c5ccc(Cl)cc5c4CCN3C2=O)cc1OC,.,55*,.,.,.,1,.
COc1ccc(NC(=O)Cn2nnc(C(=O)NCc3ccccc3OC)c2N)cc1Cl,-2,11,0,-7,42,.,.
Cc1cc(SC#N)cc(C)c1NC(=O)CCl,1,59*,1,30,-23,49*,34
Cc1[nH]c(=O)c(C(=O)/C=C/c2ccccc2F)c2c1CCCC2,7,80*,0,38,-364,99*,53*
CC(C)CNC(=O)CSc1ccc(S(=O)(=O)N2CCN(C)CC2)cn1,4,17,0,-11,.,.,.
CN1CCN(C(=O)c2ccc3c(Cl)c4c(nc3c2)CCCC4)CC1,-4,19,-1,-2,-22,.,.
Cc1sc(N/N=C/c2cccnc2)nc1-c1ccccc1,3,59*,-2,18,-20,62*,74*
COc1cccc(-c2ccc(-c3noc(-c4ccccc4F)n3)c(OC)n2)c1,-1,-7,0,32,-34,.,.
O=C(OCc1cc(=O)n2ccsc2n1)c1ccccc1NCCO,-8,20,-2,-11,.,.,.
CCCSc1nsc(NC(=O)Nc2ccc(F)cc2F)n1,106*,87*,0,95*,-129,59*,71*
C[C@H]1CN([C@@H](C)CO)C(=O)Cc2cc(NC(=O)CCC(F)(F)F)ccc2O[C@H]1CN(C)S(C)(=O)=O,1,1,1,.,.,.,.
Cc1ccc(NC(=O)CSC2=C(C#N)C(c3ccco3)C3=C(CC(C)(C)CC3=O)N2)cc1 (centres undefined),-2,51*,0,.,22,20,.
COc1ccccc1C(=O)Nc1ccc2c(c1)nc(CCNC(=O)c1ccco1)n2C,8,67*,0,.,-295,53*,66*
CCOc1ccc(NC(=O)c2ccc(F)cc2F)cc1,-3,-75,-2,-4,-103,.,.
N/C(Cn1cncn1)=N\OC(=O)c1ccc(Cl)cc1,-1,51*,1,-4,20,-6,.
Cn1c(Sc2ccc(Cl)cc2)c(C=O)c2ccccc21,-10,81*,-2,36,15,77*,57*
CC(C)NC(=S)N=Nc1c(O)[nH]c2ccc(C(C)C)cc12,8,55*,0,33,43,36,51*
O=C(Cc1ccc(Cl)cc1)NCCc1c[nH]c2ccccc12,-3,.,1,0,-10,.,.
COCCN(CC(=O)Nc1cccc(C)c1C)C(=O)c1cc(-c2ccncc2)nc2ccccc12,-3,15,0,.,.,.,.
CSc1c(CC(=O)Nc2ccccc2)n(C)c2ccccc12,.,50*,0,19,50,-35,.
COc1cccc(-c2nn(C)c3sc(C(=O)NCc4ccc(C)o4)cc23)c1,-19,70*,2,-3,-40,15,.
COc1ccc(C(=O)Nc2ccccn2)cc1,-9,-3,0,-6,19,.,.
Cc1ccn2c(Nc3ccccc3)c(-c3ccccn3)nc2c1,96*,81*,0,81*,54,83*,21
